Results taken from PubChem BioAssay (EPA / NIEHS).
Active and inactive are the calls of the source. How the source made its calls: active means hit-call score of the fitted dose curve at least 0.9, where 1 is the maximum; inactive means score below 0.9.

Legend:
Conditions in all cases: mRNA level, 48 h; actives raise or lower the signal
[1] = read-out: Tumor necrosis factor receptor superfamily member 6 (Homo sapiens) (UniProt P25445); test: LTEA_HepaRG_FAS: Life Technologies and Expression Analysis (LTEA) Assay for Fas cell surface death receptor (FAS) using HepaRG (AID 2283447)
Outline: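 FAS transcript level was measured by TaqMan qRT-PCR against three housekeeping genes after 48 h chemical exposure. Cells were HepaRG, 0.5% DMSO vehicle, with a top concentration of 100 uM and half-log dilutions over eight points, in duplicate.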

[2] = read-out: Fatty acid synthase (Homo sapiens) (UniProt P49327); test: LTEA_HepaRG_FASN: Life Technologies and Expression Analysis (LTEA) Assay for Fatty Acid Synthase (FASN) using HepaRG (AID 2283448);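 further: differentiated human HepaRG liver cells in serum-free induction medium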
Outline: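 Differentiated HepaRG cells in serum-free induction medium exposed 48 h in duplicate to eight half-log concentrations, top 100 uM, 0.5% DMSO. FASN mRNA by qRT-PCR normalised to ACTB, GAPDH, POLR2A; bidirectional fit versus DMSO.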

[3] = read-out: Cyclin Dependent Kinase Inhibitor 1A (CDKN1A), CDKN1A (gene 1026); test: LTEA_HepaRG_CDKN1A: Life Technologies and Expression Analysis (LTEA) Assay for Cyclin Dependent Kinase Inhibitor 1A (CDKN1A) using HepaRG (AID 2283450)
Outline: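 Read-out is CDKN1A mRNA by TaqMan qRT-PCR, normalized to three housekeeping genes and fitted in both directions against the DMSO baseline. Human HepaRG cells were treated 48 h with test chemicals up to 100 uM in half-log steps, 0.5% DMSO.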

[4] = read-out: Cyclin D1 (CCND1), CCND1 (gene 595); test: LTEA_HepaRG_CCND1: Life Technologies and Expression Analysis (LTEA) Assay for Cyclin D1 (CCND1) using HepaRG (AID 2283451);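 on AC50: differentiated human HepaRG liver cells in serum-free induction medium; TaqMan qRT-PCR transcript level normalised to ACTB GAPDH and POLR2A housekeeping genes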
Outline: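 HepaRG plated 48 h, medium switched to serum-free induction medium, chemicals added in duplicate (top 100 uM, half-log steps, 0.5% DMSO) for 48 h, cells lysed, RNA measured by TaqMan qRT-PCR.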

[5] = read-out: catalase (CAT), CAT (gene 847); test: LTEA_HepaRG_CAT: Life Technologies and Expression Analysis (LTEA) Assay for catalase (CAT) using HepaRG (AID 2283452);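 on AC50: TaqMan qRT-PCR signal normalized to ACTB GAPDH and POLR2A housekeeping genes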
Outline: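 Expression of CAT was quantified by TaqMan qRT-PCR with ACTB/GAPDH/POLR2A normalization after 48 h chemical exposure of HepaRG. Eight-point half-log series, top 100 uM, in 0.5% DMSO; gain or loss fitted against vehicle.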

[6] = read-out: flavin-containing dimethylaniline monooxygenases 3 (FMO3), FMO3 (gene 2328); test: LTEA_HepaRG_FMO3: Life Technologies and Expression Analysis (LTEA) Assay for flavin-containing dimethylaniline monooxygenases 3 (FMO3) using HepaRG (AID 2283453);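 on AC50: differentiated human HepaRG liver cells in serum-free induction medium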
Outline: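 Differentiated HepaRG cells in serum-free induction medium, exposed 48 h in duplicate to 8 half-log concentrations up to 100 uM in 0.5% DMSO. FMO3 mRNA by qRT-PCR, normalized to ACTB, GAPDH, POLR2A; bidirectional fit vs DMSO.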

[7] = read-out: CFLAR gene, CFLAR (gene 8837); test: LTEA_HepaRG_CFLAR: Life Technologies and Expression Analysis (LTEA) Assay for CFLAR gene using HepaRG (AID 2283455)
Outline: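 HepaRG, 48 h exposure, 8-pt conc-response (100 uM top, half-log), 0.5% DMSO vehicle, duplicates. CFLAR expression by qRT-PCR; ACTB/GAPDH/POLR2A normalization; gain or loss fit vs DMSO baseline.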

[8] = read-out: Forkhead box O1 (FOXO1), FOXO1 (gene 2308); test: LTEA_HepaRG_FOXO1: Life Technologies and Expression Analysis (LTEA) Assay for Forkhead box O1 (FOXO1) using HepaRG (AID 2283456)
Outline: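 Readout is FOXO1 transcript level by multiplexed qRT-PCR against three housekeeping genes, curve-fitted in both directions relative to 0.5% DMSO vehicle. Human HepaRG cultures received chemicals for 48 h, up to 100 uM in half-log steps.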

[9] = read-out: growth arrest and DNA damage 45 (GADD45A), GADD45A (gene 1647); test: LTEA_HepaRG_GADD45A: Life Technologies and Expression Analysis (LTEA) Assay for growth arrest and DNA damage 45 (GADD45A) using HepaRG (AID 2283458)
Outline: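 Differentiated HepaRG cells exposed 48 h in serum-free induction medium to 8 concentrations, top 100 uM in half-log steps, 0.5% DMSO. GADD45A mRNA quantified by qRT-PCR, normalized to ACTB, GAPDH and POLR2A; bidirectional fit versus DMSO.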

[10] = read-out: Forkhead box O3 (FOXO3), FOXO3 (gene 2309); test: LTEA_HepaRG_FOXO3: Life Technologies and Expression Analysis (LTEA) Assay for Forkhead box O3 (FOXO3) using HepaRG (AID 2283459)
Outline: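 HepaRG, 48 h post-dose; 8 conc., half-log from 100 uM, 0.5% DMSO, duplicates; serum-free induction medium. Readout: FOXO3 mRNA, TaqMan qRT-PCR, housekeeping-normalized. Bidirectional curve fit vs DMSO baseline.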

[11] = read-out: ABC Transporter (ABCB1), ABCB1 (gene 5243); test: LTEA_HepaRG_ABCB1: Life Technologies and Expression Analysis (LTEA) Assay for ABC Transporter (ABCB1) using HepaRG (AID 2283460)
Outline: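 Expression of ABCB1 was quantified by qRT-PCR against three housekeeping genes after human HepaRG cultures received test chemicals for 48 hours. Concentrations spanned eight half-log steps topping at 100 uM in 0.5% DMSO; gain or loss of signal was fitted relative to vehicle.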

[12] = read-out: growth arrest and DNA damage 45 (GADD45B), GADD45B (gene 4616); test: LTEA_HepaRG_GADD45B: Life Technologies and Expression Analysis (LTEA) Assay for growth arrest and DNA damage 45 (GADD45B) using HepaRG (AID 2283461)
Outline: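 HepaRG, ~100,000 cells/well, 48 h plating; serum-free induction medium; cpd 100 uM top, half-log x8, 0.5% DMSO, duplicate, 48 h; lysis in RLT, RNA isolation, qRT-PCR; norm ACTB/GAPDH/POLR2A; bidirectional fit vs DMSO.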

[13] = read-out: ABC Transporter (ABCC3), ABCC3 (gene 8714); test: LTEA_HepaRG_ABCC3: Life Technologies and Expression Analysis (LTEA) Assay for ABC Transporter (ABCC3) using HepaRG (AID 2283462)
Outline: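 Human HepaRG, 48 h dosing, 8-pt half-log series from 100 uM, 0.5% DMSO vehicle, duplicates. ABCC3 mRNA by TaqMan qRT-PCR, housekeeping-normalized; bidirectional curve fit vs DMSO.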

[14] = read-out: Cyclin D2 (CCND2), CCND2 (gene 894); test: LTEA_HepaRG_CCND2: Life Technologies and Expression Analysis (LTEA) Assay for Cyclin D2 (CCND2) using HepaRG (AID 2283449)
Outline: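 Read-out is CCND2 mRNA level measured by qRT-PCR in human HepaRG liver cells and normalised to three housekeeping genes. Chemicals were applied for 48 h at up to 100 uM, with gain or loss fitted relative to 0.5% DMSO.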

[15] = read-out: Cytochrome P450 (CYP1A1), CYP1A1 (gene 1543); test: LTEA_HepaRG_CYP1A1: Life Technologies and Expression Analysis (LTEA) Assay for Cytochrome P450 (CYP1A1) using HepaRG (AID 2283454)
Outline: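 HepaRG, 48 h post-plating switched to serum-free induction medium; 8-pt conc-response (top 100 uM, half-log, 0.5% DMSO), duplicates, 48 h. Lysis in RLT, TaqMan qRT-PCR for CYP1A1; gain or loss vs DMSO.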

Measured: AC50

Sequence of Fatty acid synthase (Homo sapiens) (P49327 whole entry, looked up): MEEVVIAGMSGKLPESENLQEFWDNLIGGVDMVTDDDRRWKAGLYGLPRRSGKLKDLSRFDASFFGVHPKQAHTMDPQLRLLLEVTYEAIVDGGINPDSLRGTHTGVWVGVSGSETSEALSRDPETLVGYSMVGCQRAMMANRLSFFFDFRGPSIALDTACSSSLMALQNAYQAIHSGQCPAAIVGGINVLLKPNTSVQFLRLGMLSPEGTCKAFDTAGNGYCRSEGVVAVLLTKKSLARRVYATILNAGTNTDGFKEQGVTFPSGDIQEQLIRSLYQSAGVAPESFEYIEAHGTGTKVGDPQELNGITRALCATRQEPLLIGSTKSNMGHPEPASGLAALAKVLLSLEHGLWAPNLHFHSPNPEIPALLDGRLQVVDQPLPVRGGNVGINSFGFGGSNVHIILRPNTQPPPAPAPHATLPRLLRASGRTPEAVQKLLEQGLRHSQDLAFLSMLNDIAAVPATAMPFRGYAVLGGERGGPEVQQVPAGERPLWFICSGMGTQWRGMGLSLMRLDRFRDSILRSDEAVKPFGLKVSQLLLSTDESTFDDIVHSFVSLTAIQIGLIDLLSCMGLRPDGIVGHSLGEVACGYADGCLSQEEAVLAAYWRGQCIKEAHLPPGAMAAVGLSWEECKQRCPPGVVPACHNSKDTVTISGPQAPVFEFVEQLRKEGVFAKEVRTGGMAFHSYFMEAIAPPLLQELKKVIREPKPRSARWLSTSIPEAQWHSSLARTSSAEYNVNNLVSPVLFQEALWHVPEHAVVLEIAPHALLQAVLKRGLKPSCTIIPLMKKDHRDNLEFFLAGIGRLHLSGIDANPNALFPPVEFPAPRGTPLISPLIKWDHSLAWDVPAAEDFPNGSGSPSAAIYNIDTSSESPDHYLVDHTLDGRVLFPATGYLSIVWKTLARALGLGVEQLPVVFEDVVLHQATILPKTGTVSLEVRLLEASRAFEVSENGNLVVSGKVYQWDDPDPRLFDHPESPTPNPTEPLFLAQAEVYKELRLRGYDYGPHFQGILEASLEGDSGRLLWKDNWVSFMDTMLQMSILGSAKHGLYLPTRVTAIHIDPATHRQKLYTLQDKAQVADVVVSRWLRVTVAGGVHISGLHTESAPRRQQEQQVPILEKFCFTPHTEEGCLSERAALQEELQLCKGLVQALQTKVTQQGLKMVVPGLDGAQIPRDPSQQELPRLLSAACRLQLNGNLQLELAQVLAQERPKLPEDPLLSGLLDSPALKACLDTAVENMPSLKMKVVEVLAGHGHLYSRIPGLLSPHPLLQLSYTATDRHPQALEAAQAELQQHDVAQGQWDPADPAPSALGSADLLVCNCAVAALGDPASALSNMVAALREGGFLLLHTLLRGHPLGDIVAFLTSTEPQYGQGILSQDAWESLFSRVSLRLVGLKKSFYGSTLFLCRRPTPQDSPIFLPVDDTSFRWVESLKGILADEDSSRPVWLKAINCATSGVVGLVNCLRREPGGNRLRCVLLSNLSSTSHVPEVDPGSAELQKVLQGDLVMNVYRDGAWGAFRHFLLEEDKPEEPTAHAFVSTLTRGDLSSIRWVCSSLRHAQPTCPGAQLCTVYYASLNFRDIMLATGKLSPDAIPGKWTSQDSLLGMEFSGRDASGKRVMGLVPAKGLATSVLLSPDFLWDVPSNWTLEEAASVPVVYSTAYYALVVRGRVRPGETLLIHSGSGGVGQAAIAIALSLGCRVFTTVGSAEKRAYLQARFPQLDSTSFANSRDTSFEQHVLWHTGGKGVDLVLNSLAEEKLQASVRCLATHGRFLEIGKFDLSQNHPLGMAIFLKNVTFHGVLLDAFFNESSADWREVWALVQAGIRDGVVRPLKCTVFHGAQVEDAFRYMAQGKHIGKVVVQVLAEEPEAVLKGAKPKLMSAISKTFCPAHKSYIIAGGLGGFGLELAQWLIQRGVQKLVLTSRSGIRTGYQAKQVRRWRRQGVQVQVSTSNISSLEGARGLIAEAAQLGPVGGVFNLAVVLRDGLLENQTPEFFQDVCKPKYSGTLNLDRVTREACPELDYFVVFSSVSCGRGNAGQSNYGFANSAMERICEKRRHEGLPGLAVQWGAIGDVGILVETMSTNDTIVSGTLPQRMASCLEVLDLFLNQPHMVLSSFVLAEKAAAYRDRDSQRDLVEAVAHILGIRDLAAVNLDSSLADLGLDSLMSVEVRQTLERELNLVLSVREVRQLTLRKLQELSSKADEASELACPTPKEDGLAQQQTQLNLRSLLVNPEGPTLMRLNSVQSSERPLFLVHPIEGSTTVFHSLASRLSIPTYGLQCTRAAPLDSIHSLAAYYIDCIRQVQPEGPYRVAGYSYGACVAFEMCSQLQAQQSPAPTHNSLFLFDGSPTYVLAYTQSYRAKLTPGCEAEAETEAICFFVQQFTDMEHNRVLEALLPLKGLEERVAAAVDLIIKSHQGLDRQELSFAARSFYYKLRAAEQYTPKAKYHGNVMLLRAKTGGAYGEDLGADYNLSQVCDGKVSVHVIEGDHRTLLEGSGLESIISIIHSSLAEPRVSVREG

CCCCN1C(=O)[C@@H]([C@H](O)C2CCCCC2)NC(=O)C12CCN(Cc1ccc(Oc3ccc(C(=O)O)cc3)cc1)CC2
active: [2] 1.32 µM | [4] 50 µM | [5] 2.04 µM | [6] 3.54 µM | [7] 2.28 µM | [8] 6.4 µM | [10] 4.14 µM | [11] 2.24 µM | [12] 21.5 µM | [13] 4.37 µM
inactive: [1] | [3] | [9]

CCc1ccc(O)c(C(C)(C)C)c1
inactive: [1] | [3] | [4] | [5] | [6] | [7] | [8] | [9] | [10] | [11] | [12] | [13]

O=S1(=O)CCCO1
inactive: [1] | [14] | [3] | [4] | [5] | [6] | [7] | [8] | [9] | [10] | [11] | [12] | [13]

CC(=O)c1ccccc1
inactive: [1] | [14] | [3] | [4] | [5] | [6] | [7] | [8] | [9] | [10] | [11] | [12] | [13]

O=C1CN(N=Cc2ccc([N+](=O)[O-])o2)C(=O)N1
active: [3] 81.5 µM | [6] 73 µM | [9] 80.7 µM
inactive: [1] | [14] | [4] | [5] | [15] | [7] | [8] | [10] | [11] | [12] | [13]
